# Most compounds without a hit are left out; they make up all but 19% or so of the library.
# HT1080 IDH1KD tx = kills HT-1080 cells with IDH1 knockdown. HT-1080 IDH1 knockdown viability, ATP luminescence, 48 h. Potency, µM (series often up to 46.1 µM), for the others: at the top dose activity, negative = toxicity, actives largely listed as cytotoxic. hit rate 2% among 360,000. AID 686971;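 further: potency means the concentration at half of the fitted maximal effect; 0% = DMSO wells and -100% = cell-free medium wells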
#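 IDH1KD HT-1080 cells, 750/well, RPMI + 5% FBS; compound pinned after 2 h settling; 48 h, 37 °C; CellTiter-Glo luminescence; % activity normalised to DMSO and no-cell wells; curves fitted, classed by r2 and efficacy.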
# TDP1 cell noCPT = qHTS for Inhibitors of human tyrosyl-DNA phosphodiesterase 1 (TDP1): qHTS in cells in absence of CPT. hit rate 15% among 420,000. DT40 Tdp1-/- hTDP1 cells, no CPT, ATP luminescence, 48 h. Potency, µM (top dose mostly 46.2 µM), without a hit: at the top dose activity change, negative = growth inhibition, most hits filed as inhibitors; further: potency means the concentration at half of the fitted maximal effect; nearly all actives have a fitted effect of over 55% in size
#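 DT40 Tdp1-/-;hTDP1 cells, no CPT (DMSO vehicle only), 400 cells/well; compounds pin-transferred; ≥48 hr, 37 °C; CellTiter-Glo 30 min RT dark, luminescence read.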
# IL1B secr inh = inhibitors of inflammasome signaling (IL-1 beta secretion). activity change, % at 57.5 µM. AID 743279. hit rate 4.7% among 360,000. THP-1 LPS/ATP IL-1B secretion, AlphaLISA, 16 h; stronger effect = lower value; in the data active means activity change below about -50%; inconclusive means mostly about -30% to -49%
#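 Secreted IL-1B measured by AlphaLISA bead assay after 16 h compound exposure of THP-1 cells; compounds (final up to 57.5 uM) added 1 h before LPS (250 ng/mL) and ATP (1.25 mM) stimulation; lower signal means less secretion.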
# HT1080-NT tox = kills 2HG-producing HT-1080-NT fibrosarcoma cells | HT-1080-NT fibrosarcoma viability, CellTiter-Glo ATP luminescence, 48 h | Potency, µM (highest dose often 46.1 µM), inactives show top-dose activity, negative = less viability, usual class: cytotoxic | hit rate 1.6% among 360,000 | AID 686970;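 further: NT is the 2HG producing partner of a matched IDH1 knockdown line; potency means the concentration at half of the fitted maximal effect; 0% = DMSO-treated cells and -100% = media-only wells without cells; nearly all actives have a fitted effect of over 55% in size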
#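 Fibrosarcoma NT cells, 750 per well in 5% FBS RPMI, were exposed to compound for 48 hours. Viability: CellTiter-Glo luminescence.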
# DT40 TDP1 CPT = DT40-hTDP1 cell growth loss with CPT | chicken DT40 Tdp1-/-;hTDP1 cells + 20 nM CPT, ATP luminescence, 48 h | Potency, µM (doses to about 46.2 µM), inactives show at the top dose activity change, negative = growth inhibition, hits mostly inhibitors | hit rate 12% among 420,000 | AID 686979; further: potency means the concentration at half of the fitted maximal effect; nearly all actives have a fitted effect of over 55% in size
#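 Cell growth measured by CellTiter-Glo luminescence after a minimum 48 h, 37 C compound exposure with 20 nM CPT in Tdp1-knockout DT40 cells stably expressing hTDP1, seeded 400/well; qHTS titration format.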
# The depositor's hits bear a star; ? = inconclusive; . = no result given; ! = a repeat was not active. Unless noted, the call rests on the fitted dose curve; in most records, active means well fitted curve in the direction sought with a large enough effect; inconclusive means small, poorly fitted or top-dose-only effect, or another doubt; inactive means no such curve, though single readings can be large; an effect the other way counts as inactive or inconclusive. Unless noted, on the % scale 0 is the no-effect control and ±100 the full control effect.
SMILES,HT1080 IDH1KD tx,TDP1 cell noCPT,IL1B secr inh,HT1080-NT tox,DT40 TDP1 CPT
Cc1cc(C)n2nc(Sc3ncccc3[N+](=O)[O-])nc2n1,-0.5%,?,16.6,-1.4%,?
COc1cc(-c2cc(C(=O)Nc3nc4ccccc4s3)c3ccccc3n2)cc(OC)c1OC,-14.8%,6.51µM*,-12.5,-12.2%,7.31µM*
O=C(c1cc(S(=O)(=O)N2CCOCC2)ccc1F)N(CCc1ccccc1)Cc1ccccc1,-2.4%,23.1µM*,?,-8.0%,?
COc1cccc(-c2sc3ccc(OC)cc3c2C#CCC(C)O)c1 (centres undefined),-7.4%,?,-2.1,-4.9%,?
CCOc1ccccc1NC(=O)CSc1nccn1-c1cccc(C)c1,.,18.4µM*,.,.,20.6µM*
CC(C)C(C)NC(=O)COc1ccc(Sc2ccc(OCC(=O)NC(C)C(C)C)cc2)cc1 (centres undefined),8.8%,8.2µM*,9.6,-0.5%,11.6µM*
COc1ccc(CCC(=O)NCC(c2ccco2)N2CCc3ccccc32)cc1 (centres undefined),-8.6%,23.1µM*,-7.5,-14.0%,18.4µM*
Cn1c(CNC(=O)CSc2nc(-c3cccc(Cl)c3)nc3cc(=O)[nH]n23)nc2ccccc21,.,1.1%,.,.,-15.3%
Cc1c(C(=O)N2CCN(c3ccccc3)CC2)oc2c(F)cccc12,1.1%,?,6.8,-1.8%,?
CC(C)C1C(=O)N(Cc2cn(CCC3OCCO3)nn2)CCS(=O)(=O)N1Cc1ccc(-c2ccc(F)nc2)cc1 (centres undefined),0.6%,16.4µM*,8.0,0.7%,?
COCCN(C(=O)COC(=O)c1ccccc1Nc1ccccc1)c1c(N)n(Cc2ccccc2)c(=O)[nH]c1=O,?,?,-52.8*,?,20.6µM*
COCCN1C(=O)CSCC1(C)C(=O)NC(C)C (centres undefined),10.1%,44.5%,0.8,25.0%,-5.3%
CCOC(=O)N1CCN(c2c(NCc3ccc(Cl)cc3)c(=O)c2=O)CC1,5.8µM*,5.8µM*,0.0,?,4.11µM*
CCOC1=C2CN(S(=O)(=O)c3ccc(C)cc3)[C@H](c3cccc(Cl)c3)C[C@@H]2N(S(=O)(=O)c2ccccc2[N+](=O)[O-])[C@H](c2ccccc2)C1,9.7%,-6.5%,-11.4,18.7%,-4.8%
COc1nc(N2CCCCCC2)nc(N2CCCCCC2)n1,-19.1%,?,26.0,-6.7%,?
O=C(NC1CCSc2ccccc21)c1cc(S(=O)(=O)N2CCOCC2)ccc1Cl (centres undefined),-6.6%,?,7.4,-5.8%,?
CN(C)S(=O)(=O)c1cccc(C(=O)OCC(=O)c2c(N)n(C)c(=O)n(C)c2=O)c1,-12.2%,-3.6%,37.5,-1.9%,11.7%
CN(Cc1ccccc1)c1ncc(C=O)s1,0.7%,13.6%,-20.3,-5.7%,-1.4%
C(=C\c1ccccc1)/CN1CCN(C(c2cc3ccccc3o2)c2nnnn2Cc2ccccc2)CC1 (centres undefined),8.7%,16.4µM*,1.8,17.9%,?
CCOC(=S)SCc1cn2ccc(C)cc2n1,10.5%,?,-56.9*,9.2%,?
CCOC(=O)C1CCC(CNCc2ccc(Cl)cc2)CC1 (centres undefined),-20.0%,?,-9.3,-2.4%,?
CCOC(=O)C1(C)CCN1C(=O)c1ccccc1Br (centres undefined),20.4%,-3.1%,100.8,25.1%,-13.4%
Cn1c(=O)n(CCCc2ccccc2)c(=O)c2c1nc1n2CCN1c1ccccc1,.,6.51µM*,.,.,7.31µM*
Cc1ccc(S(=O)(=O)Nc2cc(-c3nn(C)c(=O)c4ccccc34)ccc2N2CCOCC2)cc1,10µM*,?,18.3,?,?
CCCOc1ccc(C2NC(=O)NC2=O)cc1 (centres undefined),15.2%,1.0%,27.1,10.2%,-16.1%
CCOC(=O)c1c(-c2ccccc2)csc1NC(=O)COc1ccc2c(C)cc(=O)oc2c1,22.2%,11.6µM*,-20.1,17.2%,?
Cc1ccc(Cl)cc1N1CCN(C(=O)c2cnc(N3CCOCC3)c3ccccc23)CC1,.,6.51µM*,.,.,5.8µM*
Cc1ccccc1-c1nc(NCCN2CCOCC2)c2ccccc2n1,.,-22.4%,.,.,-11.0%
CCCOc1ccc(CNC(=O)c2ccc3c(c2)N(CC)CCS3)cc1,-9.1%,?,-22.4,-14.2%,-28.0%

# Bioassay records deposited in PubChem BioAssay by National Center for Advancing Translational Sciences (NCATS).
